Source: PubChem BioAssay (several laboratories)
L major viab: reduces viability of Leishmania major promastigotes | resazurin fluorescence viability | inhibition, % at 10 µM | 9% of 200,000 active; in the data active means inhibition above about 50%;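 further: promastigotes grown with compound for 44 hours at 28 °C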
INS promoter inh: TRM-6 insulin promoter activity inhibition. 0.9% of 130,000 active. TRM-6 cells (human fetal islet line), insulin promoter-eGFP reporter, imaging; reporter expression induced with tamoxifen. inhibition, % at 2 µM;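 active means inhibition above the mean plus 3 SD, with well images judged a real hit on visual review, cut at about 60% in these data, passing the limit was not always enough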
ROMK primary: modulates human ROMK potassium channel activity | B-score at 10 µM | P48048 | Tet-inducible ROMK, thallium flux fluorescence; actives lie on both sides | 2% of 130,000 active;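 active means signal ratio slope over the read window, or its plate-corrected B-score, at least 3 SD from the plate mean, either direction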;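 further: B-score of the F/F0 ratio slope over 7 to 12 s after thallium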
PTEN del growth: PTEN-deleted cell growth suppression | HCT116 PTEN-null viability, CellTiter-Glo, 60 h; active compounds read low | viability, % at 10 µM | 1.2% of 140,000 active | AID 827;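 active means viability at or below a set limit, 4 SD under the median of all tested compounds, cut at about 3.7% in these data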;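 further: PTEN knockout HCT116 line with beta catenin targeted HCT116 as companion control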
p97 inhibitor: human p97 ATPase inhibition | P55072 | recombinant p97 ATPase, Kinase-Glo ATP luminescence, 3 h | inhibition, % at 8 µM | 0.42% of 220,000 active | AID 1481; in the data active means inhibition above about 15%
bCat KO growth: beta-catenin-lacking colon tumor cell growth suppression; HCT116 beta-catenin knockout viability, CellTiter-Glo, 60 h; active compounds read low; viability, % at 10 µM; AID 818; 1.5% of 140,000 active;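 active means viability at or under a set limit, the compound median less 4 SD, cut at about 6% in these data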
p97 inh conf: human p97 ATPase inhibition, confirmation | shares compounds with p97 inhibitor | recombinant p97 ATPase, Kinase-Glo ATP luminescence | inhibition, % at 8 µM | 44% of 760 active | AID 1517;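 active means percent inhibition of p97 ATPase above a set limit, the primary screen's mean plus 3 SD, cut at about 15% in these data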
Numbers stand for hits; - = inactive; . = not tested or not shown. In the library only some 10% were active in any assay of this set; here they are far more common.

SMILES	L major viab	INS promoter inh	ROMK primary	PTEN del growth	p97 inhibitor	bCat KO growth	p97 inh conf
CN1c2ccccc2C(C)(C)C12C=Nc1c(cc(N3CCOCC3)c3ccccc13)O2 (centres undefined)	-	-	.	-	29	-	-
Cc1ccc(C(=O)NC(=C(Cl)Cl)S(=O)(=O)c2ccc(Cl)cc2)cc1	-	-	-	.	17	.	23
COc1ccc(-c2nc(C)ncc2N=Nc2ccccc2)cc1	-	-	.	-	-	-	.
CCN(CC)S(=O)(=O)c1cccc(NC2=NCC(C)S2)c1 (centres undefined)	-	.	-	.	-	.	.
CC(=O)Nc1cc(OC(C)=O)c2nonc2c1OC(C)=O	101	-	-4.2	.	30	.	32
O=C1C=C(NCc2ccccc2)c2ccccc2C1=O	97	.	-	.	48	.	33
Cc1cc2sc(C(=O)O)c(C)c2s1	-	-	-	-	-	-	.
Cc1ccc(C(=O)NCC(=O)OC(C)C(=O)Nc2ccc(N(C)C)cc2)cc1C (centres undefined)	-	.	-	.	-	.	.
O=C(NC(=C(Cl)Cl)S(=O)(=O)c1ccc(Cl)cc1)c1ccccc1	.	.	-	.	25	.	27
Cc1ccc(S(=O)c2ccc(NC(=O)C3CC3)cc2C#N)cc1 (centres undefined)	-	-	-	.	17	.	-
CCC(NC(=O)Nc1ccc(O)cc1)(C(F)(F)F)C(F)(F)F	-	.	-	-	37	-	-
CCOC(=O)c1ccc(S(=O)(=O)NCC(c2ccc(N(C)C)cc2)c2c[nH]c3ccccc23)cc1 (centres undefined)	-	-	-	-	-	-	.
CCS(=O)(=O)Nc1c(C(=O)O)[nH]c2ccccc12	-	-	.	-	20	-	-
O=C(COc1ccc(C2SCCS2)cc1)NNC(=O)C(Cl)Cl	.	.	-	.	26	.	-
Cc1c(Cl)cccc1N(CC(=O)NC1CCCCC1)S(C)(=O)=O	-	.	.	-	-	-	.
O=C(CCn1cnc(-c2ccccc2)c1-c1ccccc1)N/N=C/c1ccc(O)cc1	-	-	.	-	-	-	.
O=[N+]([O-])c1cc(S(=O)(=O)C(F)(F)F)ccc1Sc1nc2ccccc2[nH]1	100	-	-	1.3	20	1.5	29
CCCC(c1nnnn1CCOC)N1CCN(c2nc3ccccc3s2)CC1 (centres undefined)	-	-	-	.	-	.	.
O=C(O[C@@H]1OC2COC(=O)c3cc(O)c(O)c(O)c3-c3c(cc(O)c(O)c3O)C(=O)O[C@@H]([C@H]1O)[C@@H]2O)c1cc(O)c(O)c(O)c1	-	-	-	-	38	-	60
O=c1[nH]c(=O)n(C2CCCO2)cc1F (centres undefined)	-	-	.	-	20	-	-
COc1ccc(Cl)cc1NC(=O)CN1CCC(n2nnc3cc(C)ccc32)CC1	-	.	-	-	-	-	.
CN(C)/C=C/c1c([N+](=O)[O-])c2ccc(O)cc2n1-c1ccccc1	.	.	.	.	26	.	-
CCOc1ccc(NC(=O)CN2C(=O)CSC2=O)cc1	-	.	-	.	-	.	.
CN1CCN(Cc2cn[nH]c2-c2ccc(F)cc2F)[C@@H](c2ccccc2)C1	-	-	.	.	-	.	.
NCCNc1ccc([N+](=O)[O-])c(NC2CC2)c1	-	-	-	-	17	-	-
SMILES	L major viab	INS promoter inh	ROMK primary	PTEN del growth	p97 inhibitor	bCat KO growth	p97 inh conf
CCC(Cc1ccccc1)NC(=O)CCn1cccc1 (centres undefined)	-	-	-	-	16	-	-
COc1ccc(C(C(=O)NC2CCCCC2)N(C(=O)c2ccccn2)c2cccnc2)cc1 (centres undefined)	-	-	-	.	-	.	.
Cn1c2ccccc2c(=O)c2c(=O)n(Cc3ccco3)c(-c3ccc(F)cc3)nc21	.	.	-	.	46	.	17
Clc1c(Cl)c(Cl)c2n[nH]nc2c1Cl	.	.	.	.	19	.	15
Cc1ccc(-c2nc(Nc3ccc(N4CCOCC4)cc3)c3ccccc3n2)cc1	.	.	.	.	15	.	-
CC1=NN(Cc2ccccc2)C(=O)C1C(c1ccc(Cl)cc1)C(C#N)C#N (centres undefined)	-	.	-	-	18	-	-
COc1ccc(-c2csc(N(Cc3ccco3)C(=O)c3cccs3)n2)cc1	.	.	.	.	39	.	16
CC1(C)CC(=O)C2=C(C1)N(N1CCOCC1)C(N)=C(C#N)C2c1cccnc1 (centres undefined)	-	-	-	-	-	-	.
COc1cc(/C=C2\COC/C(=C\c3ccc(O)c(OC)c3)C2=O)ccc1O	.	.	.	.	15	.	-
S=c1[nH]nc(-c2cccs2)n1/N=C/c1c(Cl)cccc1Cl	-	-	-	.	-	.	.
COc1ccc(/C=N/NC(=O)c2sc3nc(C)cc(C)c3c2N)cc1	.	.	.	.	-	.	.
COC(=O)Cc1ccc(NC(=S)N2CCN(c3ccc(F)cc3)CC2)cc1	-	.	.	-	-	-	.
C/C(=N\NC(=O)c1ccc(Br)cc1)c1cccc(NC(=O)c2cccnc2)c1	-	-	-	.	-	.	.
C(=C\c1ccccn1)/c1cccnc1	.	.	.	.	-	.	.
Cc1cc(Cl)ccc1OCCCC(=O)N1CCCCC1	-	-	.	-	-	-	.
Cc1cc(C)c2c(CN3CCN(C/C=C/c4ccccc4)CC3)cc(=O)oc2c1	-	-	-	-	-	-	.
COc1ccc(NC(=O)C2CCCN2C(=O)OC(C)(C)C)cc1 (centres undefined)	-	.	-	.	-	.	.
CN(C)S(=O)(=O)c1cccc(NC(=O)COC(=O)CNC(=O)c2cccc([N+](=O)[O-])c2)c1	.	.	.	.	-	.	.
CCOC(=O)c1cnn2c(C(F)(F)F)cc(-c3ccccc3)nc12	-	-	.	-	-	-	.
CCOC(=O)c1c(NC(=O)COc2ccccc2)sc2c1CC(C)(C)NC2(C)C	-	-	-	.	-	.	.
COc1cc(-c2nc(-c3ccccc3)c(-c3ccc(F)cc3)[nH]2)cc2c1OCO2	-	.	-	-	-	-	.
CC(C)[C@H](NC(=O)c1ccccc1)C(=O)OCC(=O)NCCc1ccc(F)cc1	-	-	-	-	-	-	.
Cc1sc(NC(=O)Cn2cnnn2)nc1-c1ccc(Cl)cc1	-	.	-	.	-	.	.
